The text below walks through data of PubChem BioAssay.

Assay [1] deals with TRPC4 beta (transient receptor potential cation channel C4), mouse. The assay can be described thus: TRPC4 cation channel opening, retest – cell-based, Fluo4 calcium, HEK293 TRPC4beta/mu-opioid, duplicates, 10 µM, confirmation (AID 2426;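 active means fluorescence ratio normalized to control raised more than 50% in primary screen plus both repeat runs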;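 further: percent rise of integrated ratio over buffer wells lacking compound which define 0%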). The following applies: Fluo4 calcium fluorescence, at 10 µM; active compounds read high.
Assay [2] relates to transient receptor potential cation channel C4 beta (TRPC4), mouse. Kind of assay: TRPC4 cation channel opening, second retest – cell-based, second round, Fluo4, HEK293 TRPC4beta/mu-opioid, 1 µM, confirmation (AID 2461;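 active means primary screen active and over 50% activation in each of two duplicate runs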). The following applies: Fluo4 calcium fluorescence, at 1 µM; active compounds read high.
The test system of assay [3] is TRPC4 (transient receptor potential cation channel C4 beta), mouse. The assay can be described thus: potentiation of DAMGO EC20 TRPC4 response – cell-based, second round, Fluo-4, HEK293 TRPC4beta/mu-opioid, 1 µM, confirmation (AID 2554;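 active means primary screen hit whose fluorescence ratio, in both repeats, exceeds the weak agonist control mean by 3 SD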). The following applies: DAMGO EC20, Fluo-4 calcium flux, at 1 µM; active compounds read high.
Assay [4] deals with TRPC4 beta (transient receptor potential cation channel C4), mouse. The assay can be described thus: potentiation of DAMGO EC20 TRPC4 response – cell-based, Fluo-4, HEK293 TRPC4beta/mu-opioid, confirmation (AID 2555;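 active means primary screen hit whose calcium fluorescence ratio, in both repeats, exceeds the weak agonist control mean by 3 SD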). The following applies: DAMGO EC20, Fluo-4 calcium flux, at 10 µM; active compounds read high.
Assay [5] addresses Short transient receptor potential channel 4 (Mus musculus) (UniProt Q9QUQ5). Kind of assay: blockers of DAMGO-evoked TRPC4 calcium flux – cell-based, Fluo4, HEK293 TRPC4beta/mu-opioid, confirmation (AID 2636;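 active means calcium signal cut by more than 3 SD below the full-agonist control yet still positive, in both repeats and the earlier primary screen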). The following applies: at 10 µM; active compounds read high.
For assay [6] the target is unchanged. Kind of assay: blockers of DAMGO-evoked TRPC4 calcium flux – cell-based, second round, Fluo4, HEK293 TRPC4beta/mu-opioid, 1 µM, confirmation (AID 2637;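 active means calcium signal ratio cut to more than 3 SD under the fully stimulated control mean yet still positive, in both repeats and the primary screen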). The following applies: at 1 µM; active compounds read high.
The target is the same in assay [7]. The assay can be described thus: potentiation of DAMGO-evoked TRPC4 calcium signal – cell-based, HEK293 TRPC4/mu-opioid, Fluo-4 calcium, EC20 DAMGO, dose response (AID 434941;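 active means earlier screen potentiator hit that boosts the TRPC4 ion channel at some dose, with a dose response; inactive means no potentiation, no dose response, or not a prior hit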;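 further: calcium entry triggered by an EC20 dose of DAMGO at the co-expressed mu-opioid receptor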).
For assay [8] the target is unchanged. The assay can be described thus: block of DAMGO-driven TRPC4 calcium entry – cell-based, HEK293 TRPC4/mu-opioid, Fluo-4 calcium, dose response (AID 434942).
Assay [9] deals with Short transient receptor potential channel 6 (Mus musculus) (UniProt Q61143). The assay can be described thus: TRPC6 blockade by TRPC4 inhibitor hits – cell-based, HEK293, membrane potential dye, duplicate, selectivity assay for TRPC4 inhibitor project, confirmation (AID 434948;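 active means active in primary screen and both duplicates, each dropping signal beyond three positive-control SD with fluorescence still positive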). The following applies: HEK293 TRPC6, membrane potential dye fluorescence, at 10 µM, stimulated with maximal-effect acetylcholine; active compounds read high.
Chain of Short transient receptor potential channel 6 (Mus musculus) (Q61143 whole entry, looked up): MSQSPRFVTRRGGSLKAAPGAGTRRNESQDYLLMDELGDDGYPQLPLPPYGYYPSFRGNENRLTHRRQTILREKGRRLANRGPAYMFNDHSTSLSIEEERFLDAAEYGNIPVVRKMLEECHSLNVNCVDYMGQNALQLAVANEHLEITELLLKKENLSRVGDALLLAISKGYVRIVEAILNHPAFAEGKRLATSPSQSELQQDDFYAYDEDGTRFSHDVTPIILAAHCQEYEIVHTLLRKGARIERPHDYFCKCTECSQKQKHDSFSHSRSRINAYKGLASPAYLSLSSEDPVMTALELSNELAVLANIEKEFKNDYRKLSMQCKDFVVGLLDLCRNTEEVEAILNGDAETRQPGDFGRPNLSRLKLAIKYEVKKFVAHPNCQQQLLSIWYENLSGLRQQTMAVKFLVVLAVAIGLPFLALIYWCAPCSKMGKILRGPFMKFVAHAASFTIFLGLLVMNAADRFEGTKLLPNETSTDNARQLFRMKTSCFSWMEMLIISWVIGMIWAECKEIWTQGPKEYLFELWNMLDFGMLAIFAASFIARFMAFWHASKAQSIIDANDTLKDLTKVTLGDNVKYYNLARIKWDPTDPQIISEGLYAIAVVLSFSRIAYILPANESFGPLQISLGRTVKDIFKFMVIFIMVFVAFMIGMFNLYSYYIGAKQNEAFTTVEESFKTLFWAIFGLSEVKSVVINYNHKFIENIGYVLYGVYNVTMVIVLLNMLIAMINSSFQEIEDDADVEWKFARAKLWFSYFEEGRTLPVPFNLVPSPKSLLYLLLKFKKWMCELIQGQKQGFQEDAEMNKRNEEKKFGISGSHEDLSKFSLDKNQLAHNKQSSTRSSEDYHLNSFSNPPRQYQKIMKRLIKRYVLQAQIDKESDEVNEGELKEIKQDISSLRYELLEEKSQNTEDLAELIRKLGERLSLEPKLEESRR

Assay [10] shares this target. The assay can be described thus: TRPC6 opening by TRPC4 activator hits – cell-based, HEK293, membrane potential dye, duplicate, selectivity assay for TRPC4 activator project, confirmation (AID 434950;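 active means membrane potential signal rise above negative control mean plus 3 SD in both duplicates, also active in the earlier TRPC4 screen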;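 on activation: 0% = buffer only wells and 100% = acetylcholine maximal-effect wells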). The following applies: HEK293 TRPC6, membrane potential fluorescence, at 10 µM; activation: active compounds read high; outcome: activation.
Assay [11] has the same target. Kind of assay: positive modulators of mouse TRPC6 channel – HEK293 cells, membrane potential dye, duplicate, selectivity assay for TRPC4 potentiator project, confirmation (AID 434952;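 active means compound raising the membrane signal above positive-control mean plus 3 SD in both repeats, and a primary screen hit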). The following applies: HEK293 TRPC6, membrane potential dye fluorescence, at 10 µM, maximal acetylcholine added after compound; active compounds read high.
Assay [12] has as its target Short transient receptor potential channel 4 (Mus musculus) (UniProt Q9QUQ5). The assay can be described thus: calcium flux activators in TRPC4/5HT1a cells, counter-screen for TRPC4 activator project, cell-based, second counter screen, HEK293 TRPC4/5HT1a, Fluo-4 (AID 434977;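 active means calcium signal rise above buffer-control mean plus 5 SD in both duplicates, and also a hit in the primary screen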;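 on activation: plate controls were assay buffer for no effect and maximal serotonin response for full effect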). The following applies: Fluo-4 calcium flux, at 10 µM; active compounds read high.
Assay [13] is described as follows: serotonin-gated TRPC4 signal block – cell-based, second counter screen, HEK293 TRPC4/5HT1a, Fluo-4, counter-screen for TRPC4 inhibitor project, confirmation (AID 434978;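 active means primary screen active whose calcium signal fell more than 3 SD beyond the full-serotonin control mean in both duplicate plates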;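 further: serotonin given first at submaximal then at maximal dose after compound preincubation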). The following applies: Fluo-4 calcium flux, at 10 µM, serotonin added to trigger calcium flux; active compounds read high.
Assay [14] concerns TRPC4 (mouse), co-expressed with 5HT1a in HEK293. The assay can be described thus: enhancement of serotonin-evoked TRPC4 response – cell-based, second counter screen, HEK293 TRPC4/5HT1a, Fluo-4, counter-screen for TRPC4 potentiator project, confirmation (AID 434979;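 active means signal rise over 3 SD above mean of control wells given weak agonist, in both repeats and first screen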). The following applies: Fluo-4 calcium flux, at 10 µM, serotonin added at its EC20 dose; active compounds read high.
The nature of assay [15]: nonspecific calcium rise without TRPC4 – cell-based, HEK293 mu-opioid receptor line, counter-screen for TRPC4 activator project, confirmation (AID 449723;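 active means hit in primary screen, with calcium signal over 5 SD above buffer well mean in both duplicates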;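 further: counter screen cells carry the mu-opioid receptor alone and lack TRPC4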). The following applies: HEK293 mu-opioid cells, Fluo-4 calcium fluorescence, at 10 µM; active compounds read high.
A short description of assay [16]: nonspecific potentiation of DAMGO calcium response – cell-based, HEK293 mu-opioid receptor line, counter-screen for TRPC4 allosteric potentiator project, confirmation (AID 449724;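 active means calcium signal rise more than 3 SD above the low-dose agonist control mean, in both duplicate plates and the primary screen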;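 further: HEK293 cells carrying mu-opioid receptor only with no TRPC4 channel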). The following applies: HEK293 mu-opioid receptor cells, Fluo-4 calcium flux, at 10 µM, compound added before EC20 DAMGO stimulus; active compounds read high.
Assay [17] can be described thus: nonspecific flux increase, KCNQ1-free cells – parental CHO cells, counter-screen for KCNQ1 potentiator project (AID 493006;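 active means duplicate-averaged activation above buffer control mean plus 5 SD of those controls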;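 on activation: fluorescence ratio of max minus min over baseline after K+ and Tl+ depolarization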). The following applies: parental CHO-K1 cells, FluxOR thallium flux, at 10 µM; active compounds read high.
The target in assay [18] is Potassium voltage-gated channel subfamily KQT member 1 (Homo sapiens) (UniProt P51787). The assay can be described thus: enhancement of KCNQ1 channel thallium flux – FluxOR thallium flux, CHO cells, duplicates, confirmation (AID 493007;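 active means potentiation averaged over duplicate wells exceeding buffer-only control mean by more than 3 SD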;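 on outcome: cells depolarized by a potassium plus thallium sulfate stimulus after compound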;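 on potentiation: 0% = buffer-only wells and 100% = R-L3 activator control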). The following applies: KCNQ1 cell line, FluxOR thallium flux fluorescence, at 10 µM; active compounds read high, % of reference activator effect, buffer zero.
Chain of Potassium voltage-gated channel subfamily KQT member 1 (Homo sapiens) (P51787 whole entry, looked up): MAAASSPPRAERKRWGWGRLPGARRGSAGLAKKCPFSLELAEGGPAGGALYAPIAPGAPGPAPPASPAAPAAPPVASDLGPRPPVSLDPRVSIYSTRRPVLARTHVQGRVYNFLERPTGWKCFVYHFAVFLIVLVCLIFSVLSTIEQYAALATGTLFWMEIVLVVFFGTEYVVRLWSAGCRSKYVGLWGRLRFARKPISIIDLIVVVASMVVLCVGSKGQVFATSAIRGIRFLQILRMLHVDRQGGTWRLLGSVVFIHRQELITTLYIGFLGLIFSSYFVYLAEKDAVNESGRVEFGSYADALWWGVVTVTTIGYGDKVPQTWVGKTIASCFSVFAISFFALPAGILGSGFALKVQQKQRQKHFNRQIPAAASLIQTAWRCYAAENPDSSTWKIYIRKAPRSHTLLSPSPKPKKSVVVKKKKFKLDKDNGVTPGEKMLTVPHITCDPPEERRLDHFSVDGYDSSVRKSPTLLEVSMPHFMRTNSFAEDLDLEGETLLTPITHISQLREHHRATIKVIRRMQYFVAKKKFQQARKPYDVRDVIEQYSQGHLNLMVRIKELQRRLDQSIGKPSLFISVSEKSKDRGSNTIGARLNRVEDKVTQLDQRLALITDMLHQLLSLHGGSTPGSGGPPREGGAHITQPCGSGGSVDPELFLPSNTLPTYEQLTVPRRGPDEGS

In assay [19] the target is Potassium voltage-gated channel subfamily KQT member 2 (Rattus norvegicus) (UniProt O88943). The assay can be described thus: KCNQ2 thallium flux enhancement – KCNQ2-CHO-K1 cells, selectivity assay for KCNQ1 potentiator project (AID 493009;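 active means mean duplicate potentiation above the buffer control mean plus 5 SD of buffer wells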;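 further: assay conditions were tuned for KCNQ1 rather than KCNQ2 modulators; signal is max minus min fluorescence divided by baseline after thallium stimulus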). The following applies: FluxOR thallium flux fluorescence, at 10 µM; active compounds read high, scaled: buffer 0, activator control 100.
Chain of Potassium voltage-gated channel subfamily KQT member 2 (Rattus norvegicus) (O88943 whole entry, looked up): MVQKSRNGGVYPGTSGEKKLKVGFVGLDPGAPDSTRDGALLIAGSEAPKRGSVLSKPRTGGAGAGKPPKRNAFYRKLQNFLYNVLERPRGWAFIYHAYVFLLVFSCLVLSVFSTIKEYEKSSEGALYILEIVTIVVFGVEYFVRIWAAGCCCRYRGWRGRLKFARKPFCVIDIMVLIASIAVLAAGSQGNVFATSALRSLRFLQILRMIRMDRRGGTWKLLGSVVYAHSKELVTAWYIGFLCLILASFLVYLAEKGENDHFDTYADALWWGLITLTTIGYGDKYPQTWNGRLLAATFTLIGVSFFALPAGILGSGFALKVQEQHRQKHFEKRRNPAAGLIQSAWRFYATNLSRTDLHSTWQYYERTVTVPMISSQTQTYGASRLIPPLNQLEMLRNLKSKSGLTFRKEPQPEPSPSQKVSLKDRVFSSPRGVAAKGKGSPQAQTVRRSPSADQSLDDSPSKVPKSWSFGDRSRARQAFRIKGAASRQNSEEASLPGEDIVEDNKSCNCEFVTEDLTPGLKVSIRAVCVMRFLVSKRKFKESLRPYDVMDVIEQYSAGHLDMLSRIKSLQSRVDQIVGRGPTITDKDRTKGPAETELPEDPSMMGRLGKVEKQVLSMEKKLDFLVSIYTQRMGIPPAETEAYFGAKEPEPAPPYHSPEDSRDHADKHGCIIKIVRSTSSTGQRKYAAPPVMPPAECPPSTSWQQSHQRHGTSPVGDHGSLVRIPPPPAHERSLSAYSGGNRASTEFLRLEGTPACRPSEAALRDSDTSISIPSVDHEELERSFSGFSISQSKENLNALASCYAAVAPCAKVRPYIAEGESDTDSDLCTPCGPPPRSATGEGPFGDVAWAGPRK
In assay [20] the target is Potassium voltage-gated channel subfamily KQT member 1 (Homo sapiens) (UniProt P51787). The assay can be described thus: KCNQ1 activators by electrophysiology – IonWorks patch clamp, KCNQ1-CHO cells, orthogonal assay for KCNQ1 potentiator project, confirmation (AID 493184;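 active means current rise at least 3 SD above the untreated control mean in each of two repeat wells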). The following applies: automated patch clamp current, at 10 µM; active compounds read high.

For some assays here: Results with a measured potency or affinity are listed apart. The source made the active and inactive calls.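 How the source made its calls, unless noted: active means primary screen inhibitor hit that blocks the TRPC4 channel at some tested dose, yielding a dose curve; inactive means the rest.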

Chain of Short transient receptor potential channel 4 (Mus musculus) (Q9QUQ5 whole entry, looked up): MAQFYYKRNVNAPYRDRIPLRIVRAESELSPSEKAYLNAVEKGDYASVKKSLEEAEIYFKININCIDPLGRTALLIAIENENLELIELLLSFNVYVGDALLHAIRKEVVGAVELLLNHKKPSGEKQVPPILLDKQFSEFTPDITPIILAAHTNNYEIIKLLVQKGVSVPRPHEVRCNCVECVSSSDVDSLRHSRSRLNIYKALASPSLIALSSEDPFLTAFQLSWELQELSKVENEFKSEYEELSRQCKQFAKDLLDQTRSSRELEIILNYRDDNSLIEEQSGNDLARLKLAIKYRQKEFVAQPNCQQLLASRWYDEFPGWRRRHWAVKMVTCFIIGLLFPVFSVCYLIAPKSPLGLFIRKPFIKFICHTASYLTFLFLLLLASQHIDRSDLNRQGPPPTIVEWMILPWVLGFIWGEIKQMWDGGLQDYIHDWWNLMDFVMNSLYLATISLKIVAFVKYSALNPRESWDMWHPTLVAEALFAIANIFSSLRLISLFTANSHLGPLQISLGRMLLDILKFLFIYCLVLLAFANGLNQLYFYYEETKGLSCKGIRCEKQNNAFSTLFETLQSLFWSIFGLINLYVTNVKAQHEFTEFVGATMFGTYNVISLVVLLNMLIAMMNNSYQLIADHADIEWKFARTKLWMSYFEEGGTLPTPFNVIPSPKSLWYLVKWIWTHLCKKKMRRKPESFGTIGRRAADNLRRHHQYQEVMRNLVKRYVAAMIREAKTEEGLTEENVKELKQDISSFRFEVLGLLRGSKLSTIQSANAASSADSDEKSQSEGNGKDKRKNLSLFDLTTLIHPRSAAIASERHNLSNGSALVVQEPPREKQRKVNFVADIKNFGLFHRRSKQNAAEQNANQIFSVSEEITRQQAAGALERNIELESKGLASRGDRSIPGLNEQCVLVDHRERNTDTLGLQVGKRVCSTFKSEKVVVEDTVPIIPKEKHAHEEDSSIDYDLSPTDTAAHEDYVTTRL

Consider `NCCSc1c(-c2ccc(Cl)cc2)[nH]c2ccccc12`, for which the activation in [1] is 116% (active); in assay [12], 8.63% (active); in [15], 19.5% (active). Moreover, the result in [2], in assay [3], in [4], in [5], in assay [6] and in assay [7] was inactive. The outcome in [8], in assay [9], in [10], in assay [11], in assay [13] and in assay [14] was inactive. In addition, the result in assay [16] was inactive.
Turning to `CCCOc1ccc(C(=O)NNC(=S)NC(=O)c2ccco2)cc1`, the activation is 223% (active) in assay [1]; 38.5% (active) in assay [10]; 143% (active) in [12]; 61.8% (active) in [15]; 195% (active) in assay [17]. The result in [2], in assay [3], in [4], in assay [5], in assay [6] and in assay [7] was inactive. The outcome in [8], in assay [9], in assay [11], in assay [13], in [14] and in assay [16] was inactive. For the same molecule, the outcome in assay [20] was inactive. The potentiation in assay [18] was 212% (active); in assay [19], 340% (active).
Take `CCN1CCN(c2ccc(S(=O)(=O)N3CCCCC3)cc2NC(=O)c2cccc(C)c2[N+](=O)[O-])CC1`: the activation in [1] is 143% (active); in assay [12] it was 40.7% (active). In addition, the result in assay [2], in assay [3], in assay [4], in assay [5], in [6] and in [7] was inactive. Besides, the outcome in [8], in assay [9], in [10], in assay [11], in [13] and in assay [14] was inactive. Besides, the outcome in assay [15] and in assay [16] was inactive.
On to `O=c1c2cc(Br)ccc2nc(-c2ccc(Cl)cc2)n1O`, for which the activation was 268% (active) in assay [1], 102% (active) in assay [12], 31.7% (active) in assay [15] and 654% (active) in assay [17]. Besides, the result in [2], in assay [3], in assay [4], in assay [5], in assay [6] and in [7] was inactive. Besides, the outcome in assay [8], in assay [9], in assay [10], in assay [11], in assay [13] and in assay [14] was inactive. In addition, the outcome in assay [16] and in [20] was inactive. Further, the potentiation was 354% (active) in assay [18] and 708% (active) in assay [19].
As to `CN(C)C(CNC(=O)Cc1cccc(C(F)(F)F)c1)c1ccco1` (stereo not drawn), the activation in assay [1] is 83% (active); in assay [10], 29% (active). Moreover, the outcome in assay [2], in [3], in assay [4], in assay [5], in assay [6] and in [7] was inactive. Also, the outcome in assay [8], in assay [9], in assay [11], in assay [12], in [13] and in [14] was inactive. Besides, the outcome in assay [15] and in [16] was inactive.
With `CCOC(=O)C1=NN(C(=O)c2ccc(C)cc2)C(O)(c2ccc(Cl)cc2)C1` (stereo not drawn), the activation in assay [1] was 98% (active); in [10] it was 217% (active); in [12], 66.4% (active); in assay [15], 37.9% (active); in assay [17], 630% (active). The result in assay [2], in assay [3], in assay [4], in [5], in [6] and in assay [7] was inactive. For the same molecule, the outcome in assay [8], in [9], in assay [11], in [13], in [14] and in assay [16] was inactive. In assay [20], the result was inactive. Also, the figures for the potentiation in assay [18] and in assay [19] were 336% (active) and 655% (active), respectively.
On to `CCOc1ccccc1OCC(=O)Nc1cc(S(=O)(=O)N2CCCCC2)ccc1N1CCN(CC)CC1`, for which the activation in [1] was 195% (active); in assay [12], 45% (active). Also, the outcome in [2], in assay [3], in [4], in assay [5], in assay [6] and in assay [7] was inactive. Further, the outcome in assay [8], in assay [9], in [10], in assay [11], in assay [13] and in assay [14] was inactive. The result in assay [15], in [16], in assay [17], in assay [18], in assay [19] and in assay [20] was inactive.
